# Compounds without any hit were thinned out: in the full panel of roughly 79,000, 15% have a hit. Unmarked numbers belong to inactive results. Activity calls are given as the source filed them. No stated cut-off is given here; in the data, active means growth inhibition above about 70%; inactive means the rest.
# Assays:
# [1] = NCI Yeast Anticancer Drug Screen. Data for the rad50 strain (AID 155);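 further: 0% = growth of vehicle-only cultures of the same strain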; details: S. cerevisiae rad50 strain growth inhibition, hits give high values
# Outline: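 DNA repair mutant yeast, compound exposure, growth read-out; inhibition is taken relative to vehicle.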
# [2] = NCI Yeast Anticancer Drug Screen. Data for the mec2-1 strain (AID 157); details: S. cerevisiae mec2-1 strain, hits give high values
# Outline: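 Strain: mec2-1 (DNA repair/cell cycle alteration). Compound exposure, then growth measured; inhibition expressed relative to vehicle.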
# [3] = NCI Yeast Anticancer Drug Screen. Data for the sgs1 mgt1 strain (AID 161);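 further: 0% = growth of cultures given vehicle only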; details: S. cerevisiae sgs1 mgt1 strain, hits give high values
# Outline: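 Read-out: growth inhibition vs vehicle controls. Cells: mutant yeast strain deficient in DNA damage repair.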
# [4] = NCI Yeast Anticancer Drug Screen. Data for the cln2 rad14 strain (AID 165);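 further: 0% = growth equal to vehicle treated cultures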; details: S. cerevisiae cln2 rad14 strain, hits give high values
# Outline: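 Compounds are applied to the cln2 rad14 yeast strain, and growth is then compared with that of vehicle-treated cultures to give inhibition.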
# [5] = NCI Yeast Anticancer Drug Screen. Data for the bub3 strain (AID 167); details: S. cerevisiae bub3 mutant strain, hits give high values
# Outline: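 In this screen, a yeast mutant lacking normal mitotic checkpoint function is challenged with compound. Relative growth versus vehicle gives the inhibition value.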
# [6] = NCI Yeast Anticancer Drug Screen. Data for the mlh1 rad18 strain (AID 175); details: S. cerevisiae mlh1 rad18 strain growth inhibition, hits give high values
# Outline: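 Read-out is yeast growth inhibition, calculated against vehicle-only controls. The compound was applied to a strain engineered with DNA damage repair alterations.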
# [7] = at 5.0 µM (retest, dose inferred, filed as 0.5)
# [8] = at 50.0 µM (retest, dose inferred, filed as 5.0)
SMILES,"growth inhibition [1, 7]","growth inhibition [1, 8]",growth inhibition ([1]; at 50.0 µM),"growth inhibition [2, 7]","growth inhibition [2, 8]",growth inhibition ([2]; at 50.0 µM),"growth inhibition [3, 7]","growth inhibition [3, 8]",growth inhibition ([3]; at 50.0 µM),"growth inhibition [4, 7]","growth inhibition [4, 8]",growth inhibition ([4]; at 50.0 µM),"growth inhibition [5, 7]","growth inhibition [5, 8]",growth inhibition ([5]; at 50.0 µM),"growth inhibition [6, 7]","growth inhibition [6, 8]",growth inhibition ([6]; at 50.0 µM)
OC(CN1CCC(c2ccccc2)CC1)c1ccc(Br)cc1 (stereo not given),57%,74% (active),87.7% (active),32%,53%,61.2%,66%,64%,83.2% (active),64%,77% (active),76.8% (active),58%,93% (active),82.7% (active),80% (active),91% (active),80.5% (active)
O=c1oc2ccccc2c(O)c1/C=N/C(=S)NCc1ccccc1,-28%,-15%,83.8% (active),-11%,-18%,85.8% (active),-19%,-19%,87.3% (active),-19%,10%,76.2% (active),-19%,2%,78.3% (active),-36%,-12%,-42.5%
CCNC(=S)N/N=C(\C)c1cccc(C)n1,-5%,21%,54.6%,-37%,34%,76.3% (active),-31%,22%,54.7%,-21%,24%,50.9%,-20%,27%,62%,-9%,21%,37.2%
CCCCCCCCCN1CCNC1=S,-5%,63%,38.9%,-7%,30%,-10.4%,6%,60%,71% (active),-18%,40%,0.9%,34%,80% (active),54.3%,0%,61%,49.5%
CC(=O)N1C/C(=C\c2ccccc2)C(=O)/C(=C/c2ccccc2)C1,60%,87% (active),84.9% (active),47%,92% (active),82.7% (active),46%,98% (active),79.5% (active),35%,88% (active),67.5%,47%,91% (active),87.8% (active),62%,96% (active),78.9% (active)
CCCCCCCCCCCCOC(=O)CC1CC(C(C)=O)C1(C)C (stereo not given),2%,-9%,18.5%,0%,-7%,-20.8%,0%,-7%,24.1%,1%,-8%,84.3% (active),-3%,-13%,11.2%,25%,-4%,41.2%
Cc1ncc(Br)c(C(=O)O)n1,0%,-7%,6.65%,1%,3%,19.3%,5%,-3%,3.1%,-5%,1%,34.2%,-4%,-6%,0.75%,-1%,-8%,52.9%
CC(C)(C)CC(C)(C)c1ccc(O)cc1O,7%,99% (active),99.5% (active),7%,99% (active),99.5% (active),-3%,99% (active),99.2% (active),2%,98% (active),98.8% (active),36%,99% (active),98.8% (active),6%,99% (active),99.3% (active)
Cc1cccc(/C=N/NC(=S)Nc2ccccc2)n1,-19%,99% (active),89.2% (active),-49%,99% (active),92.8% (active),-42%,99% (active),91.2% (active),-37%,99% (active),91.8% (active),-42%,100% (active),92% (active),-30%,100% (active),89.3% (active)
S=c1sc2nc(Cl)nc(Cl)c2s1,99% (active),99% (active),87.1% (active),100% (active),99% (active),88.3% (active),100% (active),99% (active),89.5% (active),97% (active),99% (active),89.5% (active),100% (active),100% (active),87.4% (active),99% (active),98% (active),89.3% (active)
CN(C)CC1CCc2c(ccc3ccccc23)C1=O (stereo not given),8%,68%,69%,-16%,28%,66.8%,29%,76% (active),71.1% (active),12%,46%,39.7%,19%,82% (active),58.8%,40%,78% (active),53.8%
CCCCCCCCCCCCCCC(=O)OCC[N+](C)(C)C,33%,98% (active),90.2% (active),24%,98% (active),93% (active),45%,99% (active),92.8% (active),33%,98% (active),85.3% (active),44%,99% (active),91.8% (active),27%,97% (active),91.2% (active)
CCc1[nH]c2ccccc2c1N1C(=O)CC2(CCN(Cc3ccccc3)CC2)CC1=O,-4%,1%,32.1%,1%,25%,6.25%,-75%,23%,32.4%,-1%,2%,3.7%,-6%,8%,35.5%,-6%,10%,19.7%
FC(F)(F)c1ccc(Nc2ccc(C(F)(F)F)cc2)cc1,9%,100% (active),99.6% (active),-17%,100% (active),99.8% (active),12%,100% (active),99.6% (active),-5%,100% (active),99.6% (active),-3%,99% (active),99.7% (active),12%,100% (active),99.8% (active)
C=CCOC(=O)C(O)C(CC)CCCCC (stereo not given),25%,92% (active),52.9%,0%,87% (active),46%,9%,89% (active),76.7% (active),10%,31%,80.2% (active),16%,91% (active),54.4%,17%,92% (active),-3.3%
CN(C)c1ccc(C2(Cl)c3ccccc3N(Cc3ccccc3)c3ccccc32)cc1,99% (active),94% (active),96.5% (active),99% (active),95% (active),97.2% (active),99% (active),95% (active),96% (active),99% (active),93% (active),93.2% (active),99% (active),94% (active),96.4% (active),99% (active),94% (active),96.3% (active)
Cc1ccc(NC(=O)Cc2nc3ccccc3s2)c(C)c1,7%,99% (active),98.7% (active),9%,98% (active),99.3% (active),20%,99% (active),99.5% (active),6%,91% (active),95.7% (active),29%,99% (active),99% (active),14%,99% (active),99% (active)
CCCCCCOC(=O)CCC(=O)OCCCCCC,-7%,-20%,-2.7%,-3%,-20%,17.9%,-1%,15%,23.5%,32%,23%,41.1%,16%,43%,63.8%,-15%,-9%,24.1%
CC1=CC(=O)C=C(Br)C1=O,18%,99% (active),98.8% (active),12%,99% (active),99.5% (active),6%,95% (active),99.3% (active),2%,41%,87.7% (active),11%,99% (active),99.2% (active),13%,99% (active),99.2% (active)
CC(=O)OCCC1=CCC2CC1C2(C)C (stereo not given),-2%,2%,-22.6%,-40%,4%,7.2%,-3%,4%,-12.8%,-6%,-7%,23.4%,-10%,-5%,-16.2%,-3%,3%,-10.7%
